{
  "source": "the OligoGym collection",
  "data": [
    {"biological_target": "IP6K3", "assay": "pooled miR-30 sensor sort-seq; sequence = guide strand", "details": "shRNA", "values": [
      {"sequence": "TAGATGACAAGGAGAGAGCTGG", "sensor-assay potency score (higher = more potent)": -0.213},
      {"sequence": "TTTTCTTCCATAGTACTTGTCT", "sensor-assay potency score (higher = more potent)": 0.567},
      {"sequence": "TTGCAGAGAAAGTACTTCTTAT", "sensor-assay potency score (higher = more potent)": -0.832},
      {"sequence": "ATATTTACACTTGTCCACCAGT", "sensor-assay potency score (higher = more potent)": -0.684},
      {"sequence": "TATTTGAGATCTATAGCCCAGA", "sensor-assay potency score (higher = more potent)": -0.584},
      {"sequence": "TTACACTTGTCCACCAGTCTTG", "sensor-assay potency score (higher = more potent)": -0.0833},
      {"sequence": "TGACACTACATTTTCCAGCAAC", "sensor-assay potency score (higher = more potent)": -1.2},
      {"sequence": "TACACTTGTCCACCAGTCTTGT", "sensor-assay potency score (higher = more potent)": -0.242},
      {"sequence": "TTGTTCTCTGGGTACTCGGAGC", "sensor-assay potency score (higher = more potent)": -1.42},
      {"sequence": "TTTTCCAGCAACAAGAACCGAT", "sensor-assay potency score (higher = more potent)": -0.15},
      {"sequence": "TTCATAGAACCTCTGCTCCCGG", "sensor-assay potency score (higher = more potent)": -0.506},
      {"sequence": "TTCTTCCATAGTACTTGTCTTT", "sensor-assay potency score (higher = more potent)": -1.16}
    ]},
    {"biological_target": "IPO11", "assay": "pooled miR-30 sensor sort-seq; sequence = guide strand", "details": "shRNA", "values": [
      {"sequence": "TTAACTTCAAAGTTGTAGCTGT", "sensor-assay potency score (higher = more potent)": 0.668},
      {"sequence": "TTGTAGTAGAACTCGACCCATA", "sensor-assay potency score (higher = more potent)": -0.751},
      {"sequence": "TAATTCTAAACCATCTTCCAGA", "sensor-assay potency score (higher = more potent)": -0.364},
      {"sequence": "TTCCACAACCTTGAGCACCTGA", "sensor-assay potency score (higher = more potent)": 0.832},
      {"sequence": "TATCTCTACACACATTATCTGT", "sensor-assay potency score (higher = more potent)": -0.812},
      {"sequence": "TAGCTGGGTGACAATCTCCGTA", "sensor-assay potency score (higher = more potent)": -0.584},
      {"sequence": "TAACAGGAAACTAAGCAGCTAT", "sensor-assay potency score (higher = more potent)": -0.294},
      {"sequence": "TTGTTCTCCTAGCATCTCCTGC", "sensor-assay potency score (higher = more potent)": -0.927},
      {"sequence": "TAAATCTTGATCTTGAAGCAAG", "sensor-assay potency score (higher = more potent)": -0.725},
      {"sequence": "TTCTTTAATAGCATCATCTGAA", "sensor-assay potency score (higher = more potent)": -0.198},
      {"sequence": "TTTGTAGTAGAACTCGACCCAT", "sensor-assay potency score (higher = more potent)": -0.362},
      {"sequence": "TATACTTCTACTGCATTCCAGA", "sensor-assay potency score (higher = more potent)": -0.431}
    ]}
  ]
}
